Assay results taken from PubChem BioAssay AID504336 (NMMLSC, 2011).
Unmarked numbers belong to inactive results.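 The calls were made as follows: active = compounds whose GFP signal falls below 65% of the DMSO control level; inconclusive = fewer than 70 yeast cells counted in the well; inactive = the rest.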

Experiment: TOR branch reporter RPL19A-GFP response – cell-based, S. cerevisiae, third cherry pick, flow cytometry, confirmation (AID 504336);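 also: median GFP fluorescence of all gated yeast cells by flow cytometry; ratio of well median fluorescence to plate mean of DMSO wells with DMSO = 100%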
Details: S. cerevisiae RPL19A-GFP strain, 3 h, at 10 µM, active compounds read low

Row | Structure (SMILES) | GFP response relative to DMSO [%]
1 | CCN1CCN(c2ncnc3ccc(Br)cc23)CC1 | 100
2 | CN(C)C(=O)Oc1ccc(Cl)c2cccnc12 | 101
3 | C/C(O)=C(\C#N)C(=O)Nc1cc(Br)ccc1Br | 97.5
4 | Cc1ccc2c(c1N)C(=O)c1ccccc1C2=O | 101
5 | CN(C)C(=O)Oc1ccnc2cc(Cl)ccc12 | 102
6 | CN1CCN(c2ncnc3ccc(Br)cc23)CC1 | 99.3
